In PubChem BioAssay (NCI):
About 83,000 compounds went through this panel and 20% of them were active in at least one assay; those are over-represented in the sample as a whole.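 Assay: single dose, 48 h. Readout: percent growth (0 = no net growth; negative = cell death). Active: <10.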 Values without a mark were called inactive. Activity calls are given as the source filed them.

Test system: MDA-MB-468 breast
Assay: NCI-60 one-dose screen, 48 h (100 = growth as untreated, 0 = no growth, -100 = all killed)
Conditions: 10 µM unless noted

Compound	growth
CN1CCN(Cc2ccc(NC(=O)c3cncc(C#Cc4cnc5ccc(OCC(C)(C)O)nn45)c3)cc2C(F)(F)F)CC1	-40.2% (active)
Cn1cccc1-c1nc2c3c(ccc2[nH]1)C(=O)c1ccccc1C3=O	10.9%
COc1ccc(/C=C/C=C\C(=O)c2ccc(-n3ccnc3)cc2)cc1	92.4%
Oc1c(CN2CCC(N3CCOCC3)CC2)cc(Cc2cc(CN3CCC(N4CCOCC4)CC3)c(O)c3ncccc23)c2cccnc12	9.12% (active)
CCS(=O)(=O)Nc1cccc(Nc2c3cccc(C)c3nc3c(C)cccc23)c1OC	37.7%
COc1cccc(/C=C2\SC(=Nc3ccc(NC(C)=O)cc3)NC2=O)c1OC	109%
CSc1ccc(-c2ccccc(=O)c2O)cc1	11.5%
O=C(/C=C/c1cc(-c2ccc3c(c2)OCO3)n[nH]1)c1ccc2c(c1)OCO2	77.2%
NCCOc1ccccc1/C=C1\c2ccccc2-c2ccc([N+](=O)[O-])cc21	-36.1% (active)
CCc1c(C)c2ccc(OCC(=O)N=Nc3c(O)[nH]c4ccccc34)c(C)c2oc1=O	18.9%
CCC(=O)Oc1cc(/C=C/C(=O)O[C@H]2C[C@H]3CN4CCc5c([nH]c6cc(OC)ccc56)[C@@H]4C[C@@H]3[C@@H](C(=O)OC)[C@@H]2OC)ccc1OC	71.3%
NS(=O)(=O)c1cccc(Nc2nc(SCC(=O)c3ccc([N+](=O)[O-])cc3)nc3ccccc23)c1	0.252% (active)
N#CC1=C(N)Oc2cc(N)ccc2C1c1cccnc1 (stereo not drawn)	97.9%
O=c1cc(-c2ccc(Cl)cc2)[nH]c2ccccc12	85.6%
C/C(=C(\c1ccc(OCCN2CCCCCC2)cc1)c1ccc(OC(=O)Cc2ccccc2)cc1)c1ccc(Cl)cc1	-4.03% (active)
NCCOc1ncccc1/C=C1\C2C=CC=CC2C2C=CC(F)=CC12 (stereo not drawn)	-7.18% (active)
CCCCCCCCCCCCCC(=O)C(C)N (stereo not drawn)	33.3%
O=C(/C(=C/c1ccc([N+](=O)[O-])cc1)SCc1ccc(Cl)cc1)c1ccc(F)cc1	77.2%
CC(C)=CCc1cc(O)cc2c1OC(C=C(C)C)C1=C2C(=O)C2=C(C1=O)S(=O)(=O)CCN2 (stereo not drawn)	-31.2% (active)

Compound	growth
COc1cc2oc(-c3cccc(NC(=O)[C@@H](N)C(C)C)c3)cc(=O)c2c(OC)c1OC	99.5%
CCN1CCN(S(=O)(=O)c2oc(-c3ccc(Cl)cc3)nc2C#N)CC1	24%
Cc1cc(N(CCNc2ccnc3cc(Cl)ccc23)Cc2ccco2)nc(Cl)n1	-33.5% (active)
O=C(Nc1ccc(-n2cc(-c3ccncc3)c(-c3ccc(Cl)c(O)c3)n2)cc1)Nc1ccc(Cl)c(C(F)(F)F)c1	-19.8% (active)
Cc1[nH]c(-c2ccc3cc[nH]c3c2)c2c1C(=O)CCCC2	15.8%
COc1ccc(CCN2COc3c([C@@H](C)CCC=C(C)C)ccc(C)c3C2)cc1OC	26.8%
CC(C)(CNC1CCCCC1)OC(=O)c1ccccc1	94.3%
COc1cc2oc(-c3ccc(O)cc3)cc(=O)c2c(O)c1-c1c(OC)cc(O)c2c(=O)cc(-c3ccc(O)cc3)oc12	36.1%
C=C1CCC2C3(C)COC(c4ccccc4Br)OC3CCC2(C)C1C/C=C1/C(=O)OCC1OC(C)=O (stereo not drawn)	-34.3% (active)
CN1CCc2c(Sc3ccc(C(=O)NO)cc3)c3ccccc3n2C1	21%
COc1cc(-c2cc(/C=C/C(=O)c3ccc(Cl)c(Cl)c3)[nH]n2)cc(OC)c1OC	7.24% (active)
CCOC(=O)C1=C(C)Nc2nc3ccccc3n2C1c1ccccc1 (stereo not drawn)	85.6%
OCC(O)C(O)C(O)C(/C=N/Nc1ccccc1)=N/Nc1ccccc1 (stereo not drawn)	68%
CC(C)(N)CO[C@H]1C[C@H]2CC[C@@]1(C)C2(C)C	84%
c1ccc(OCCC[P+](c2ccccc2)(c2ccccc2)c2ccccc2)cc1	-7.95% (active)
Cc1ncc(C(=O)Nc2ccc(CN3CCN(C)CC3)c(C(F)(F)F)c2)cc1C#Cc1c(N)ncc2ccc(F)cc12	48.2%
O=c1[nH]c(=S)[nH]c2nc[nH]c12	100%
O=C(CSc1nnnn1-c1ccccc1)Nc1ccc(Oc2ccccc2)cc1	115%
C[C@H]1[C@H]2[C@H]3CC[C@@H]4[C@@]5(C)CC[C@H](O)C(C)(C)[C@@H]5CC[C@@]4(C)[C@]3(C)CC[C@]23CO[C@]1(C)[C@@H](C(=O)/C=C\c1cccnc1)C3	20.5%
